Measured values published in PubChem BioAssay AID493036 (Sanford-Burnham Center for Chemical Genomics, 2011).
The whole screen tested about 330,000 compounds, of which about 560 (0.17%) were called active.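 How the source made its calls: active means activation at or above 40% of the spot to cytoplasm intensity ratio, with at least 20 cells analyzed; inconclusive means wells under 20 cells, flagged as cytotoxic or low count; inactive means the rest.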 The entries come from a sample that favours actives as a whole.

Tests used:
[1] = NTR1-driven beta-arrestin-GFP spot formation – imaging, U2OS cells, high content, primary screen (AID 493036); details: agonist mode, measured here: cell count, cytotoxicity flag, at 20 µM;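 on activation: 0% = DMSO without peptide and 100% = 100 nM NTR1 peptide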
[2] = target: Neurotensin receptor type 1 (Homo sapiens) (UniProt P30989); test: as above; details: agonist mode, at 20 µM, stronger effect = higher value
Chain of Neurotensin receptor type 1 (Homo sapiens) (P30989 whole entry, looked up): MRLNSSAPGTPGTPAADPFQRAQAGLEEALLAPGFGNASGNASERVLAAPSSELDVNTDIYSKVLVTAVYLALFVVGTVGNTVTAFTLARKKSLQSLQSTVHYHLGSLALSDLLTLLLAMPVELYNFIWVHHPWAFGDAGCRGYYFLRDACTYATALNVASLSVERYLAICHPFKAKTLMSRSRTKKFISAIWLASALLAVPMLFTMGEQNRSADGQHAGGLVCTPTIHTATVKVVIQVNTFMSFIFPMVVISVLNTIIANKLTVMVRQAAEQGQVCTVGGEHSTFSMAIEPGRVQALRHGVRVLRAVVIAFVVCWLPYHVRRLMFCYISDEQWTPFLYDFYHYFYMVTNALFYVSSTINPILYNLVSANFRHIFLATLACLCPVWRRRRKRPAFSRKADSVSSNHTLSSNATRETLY

Row | Structure (SMILES) | cell count [1] | activation [2]
1 | COC(=O)C1=C(c2cc3ccccc3s2)C[C@@H]2CC[C@H]1N2C(=O)NCCO | 97 cells | 0.3% (inactive)
2 | O=C(CCCn1c(=O)[nH]c2cc(Cl)ccc2c1=O)N1CCC2(CC1)OCCO2 | 62 cells | 1.7% (inactive)
3 | O=C1NC(=O)N(CCc2ccc(F)cc2)C(=O)/C1=C/C=C/c1ccccc1 | 50 cells | 41.5% (active)
4 | CC1CCCCN1Cc1cccnc1 (stereo not given) | 41 cells | 1.8% (inactive)
5 | COc1cccc(N2C(=O)NC(=O)/C(=C\c3ccc([N+](=O)[O-])s3)C2=O)c1 | 25 cells | -0.6% (inactive)
6 | COc1ccc(C(=O)C2CN(C)CC2C(=O)c2ccc(OC)cc2)cc1 (stereo not given) | 41 cells | -0.1% (inactive)
7 | O=C1NC(=O)N(Cc2ccco2)C(=O)/C1=C\c1ccc(-c2ccc(F)cc2)o1 | 62 cells | 23.3% (inactive)
8 | Cc1cccc(N2C(=O)NC(=O)/C(=C\c3cnn(-c4ccccc4)c3)C2=O)c1 | 57 cells | 45.7% (active)
9 | O=C(O)COc1ccccc1/C=C1\C(=O)NC(=O)N(CCC2=CCCCC2)C1=O | 52 cells | 0% (inactive)
10 | O=C1NC(=O)N(c2ccccc2)C(=O)/C1=C/c1ccc([N+](=O)[O-])s1 | 47 cells | -0.1% (inactive)
